From PubChem
Abeta rescue: restores growth of yeast expressing A-beta42 peptide | yeast expressing A-beta42, growth rescue, OD600, 48 h; response scale: 0% DMSO, 100% iron-clioquinol control | Potency, µM (series often up to 46.1 µM), most hits filed as activators | actives 0.063% (n = 410,000); further: nearly all actives have a fitted effect of over 55% in size
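Yeast growth medium received pinned compounds, then yeast cells expressing toxic A-beta were added; plates incubated at 30 C for 48 hr. Growth read as absorbance at 600 nm, normalized to DMSO and equimolar FeCl3 plus clioquinol controls.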
FUS suppressor: FUS proteinopathy suppression in yeast | Potency, µM (doses to about 76.6 µM), actives largely listed as activators | actives 0.24% (n = 390,000) | S. cerevisiae FUS-expressing, growth rescue, OD600, 24 h | AID 1347120; further: nearly all actives have a fitted effect of over 55% in size
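Restored growth of FUS-toxic S. cerevisiae, read as 600 nm absorbance after 24 h at 30C in galactose medium (starting OD 0.005). Controls CP55940 and DMSO.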
TDP-43 yeast inh: TDP-43 toxicity inhibition in yeast | TDP-43 expressing yeast growth rescue, BacTiter-Glo, 24 h | Potency, µM (top dose mostly 46.1 µM), actives largely listed as activators | actives 1.8% (n = 410,000) | AID 652104; further: nearly all actives have a fitted effect of over 50% in size
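Yeast cells expressing TDP-43 under galactose induction are exposed to compounds for 24 hr at 30 deg C. BacTiter-Glo luminescence measures growth, so protective compounds score as activators.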
aSyn rescue: inhibitors of alpha-synuclein toxicity in yeast. Yeast expressing alpha-synuclein, growth rescue, BacTiter-Glo, 24 h. Potency, µM (top dose mostly 46.1 µM), actives largely listed as activators. actives 0.14% (n = 370,000); further: nearly all actives have a fitted effect of over 65% in size
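Galactose-induced alpha-syn yeast (OD600=0.02, raffinose-pregrown) + pinned cpd, 24 hr, 30 deg C; growth by BacTiter-Glo luminescence. Growth restoration scores as activation.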
Hits are given with their value; n = inactive; u = inconclusive; x = no result given; [ ] = remark or other dose. The list is not random: actives were taken first. Their share in the collection is about 2.1%. The call rests on the fitted dose curve; in most records, active means well fitted curve in the direction sought with a large enough effect; inconclusive means small, poorly fitted or top-dose-only effect, or another doubt; inactive means no such curve, though single readings can be large; an effect the other way counts as inactive or inconclusive.

SMILES	Abeta rescue	FUS suppressor	TDP-43 yeast inh	aSyn rescue
N#Cc1ccc(C(C(=O)NCc2ccccc2)n2c(=O)c(-c3cc4ccccc4[nH]3)nc3ccccc32)cc1 (stereo not drawn)	n	u	u	n
Brc1ccc(Nc2nc(-c3cccnc3)cs2)cc1	n	n	11.2µM	n
CCOc1ccc2nc(NC(=O)C3(C)CC3(Br)Br)sc2c1 (stereo not drawn)	u	n	17.8µM	n
COC(=O)C1CCN(C(=O)c2cc(-c3ccc(Cl)s3)nc3ccccc23)CC1	n	u	35µM	u
O=C(NCc1cccc(Cl)c1)c1ccc2c(Cl)c3c(nc2c1)CCCC3	n	n	11µM	x
COc1ccccc1NC(=O)c1cccc(S(=O)(=O)N2CCCCCC2)c1	n	n	35.5µM	x
S=C(Nc1ccccc1)Nc1nccs1	u	n	12.6µM	n
O=c1c(-c2cc3ccccc3[nH]2)nc2ccccc2n1C(CCc1ccccc1)c1nc2ccccc2[nH]1 (stereo not drawn)	u	u	u	n
Cc1cc(OCC(=O)Nc2ccc(C(=O)OC3CCCCC3)cc2)ccc1Cl	n	n	n	x
Cc1ccc(C)c(OCCn2cc(C(=O)c3ccco3)c3ccccc32)c1	n	n	n	x
COC(=O)c1cc(-c2c(C)oc3cc(OC)ccc3c2=O)c(C)o1	n	n	n	n
N#Cc1ccc(Cn2c(-c3ccc(F)cc3)noc2=O)cc1	n	n	x	n
Clc1ccc(-n2nnnc2-c2cnc3ccccc3c2-c2ccccc2)cc1	n	n	u	u
Cn1cnc([N+](=O)[O-])c1S(=O)(=O)Oc1ccc(Cl)cc1	n	n	3.16µM	n
COc1cccc(CNC(=O)c2cccc(Br)c2)c1	n	n	22.4µM	n
CC(=O)N1CCN(/[N+]([O-])=N/Oc2ccc([N+](=O)[O-])cc2[N+](=O)[O-])CC1	x	x	x	n
CCSc1nccc(-c2nn(-c3ccc(C)cc3)ccc2=O)n1	n	n	n	n
CC1=C(C(=O)N2CCN(c3ccc(Cl)cc3)CC2)C2(CCC(C)CC2)OC1=O (stereo not drawn)	n	n	n	x
CNc1ncc(C(=O)c2ccc(Cl)cc2)s1	n	n	10µM	n
Nc1nc2c(s1)COc1ccccc1-2	n	n	n	n
Brc1cccc(Nc2nc(-c3cccnc3)cs2)c1	n	n	3.16µM	n
O=C(CCC1N=C2c3ccccc3N=C(SCc3cccc(Cl)c3)N2C1=O)NCCc1ccccc1 (stereo not drawn)	n	u	u	x
O=C(NNC(=S)Nc1ccc(Cl)c(Cl)c1)c1ccccn1	n	n	n	10µM
COC(=O)c1ccccc1NC(=S)NC(=O)C1CC1	n	n	n	n
CC(=O)c1cccc(NC(=O)c2ccc3c(c2)OCO3)c1	n	n	13µM	n
SMILES	Abeta rescue	FUS suppressor	TDP-43 yeast inh	aSyn rescue
Cc1ccn2c(C=O)c(-c3ccc(F)cc3)c(C=O)c2c1	n	n	20µM	n
Cc1ccccc1S(=O)(=O)Nc1nc2ccccc2nc1N1CCOCC1	n	n	18µM	n
CCc1cccc(C)c1NS(=O)(=O)c1ccc2c(c1)NC(=O)C(C)C(=O)N2 (stereo not drawn)	n	n	n	x
COc1ccc(-n2c(COc3ccc(Cl)cc3)nnc2SCC(=O)Nc2ccc(Oc3ccccc3)cc2)cc1	x	n	x	x
O=C(Nc1nc(-c2ccc(F)c(F)c2)cs1)C1=COCCO1	n	n	3.98µM	n
CCOc1ccc(NC(=S)N(CCc2c(C)[nH]c3ccc(C)cc23)Cc2ccco2)cc1	n	25µM	n	n
O=C(C1CCCN1S(=O)(=O)c1ccc(Br)s1)N1CCc2ccccc2C1 (stereo not drawn)	x	n	x	x
Nc1ccc2nc(SCc3ccccc3F)sc2c1	n	n	13µM	n
COc1cccc(C(=O)N2CCN(c3nc4cc(C)cc(C)c4cc3C#N)CC2)c1	n	n	35µM	n
COc1ccc(OC)c(CCNC(=O)c2c(C)oc3ncn(CC(C)C)c(=O)c23)c1	n	u	25µM	x
Cc1ccc(C(=O)c2cn(CC(=O)NCc3ccccc3)c3nc(C)ccc3c2=O)cc1	n	n	n	x
Cc1cc(N2CCOCC2)n2ncc(-c3ccc(Cl)cc3)c2n1	n	n	n	n
CCOc1ccc(Cn2c(=O)sc3ccccc32)cc1OC	n	n	12.6µM	u
CN(CC(=O)Nc1cccc(Cl)c1)S(=O)(=O)/C=C/c1ccccc1	n	n	17.8µM	u
O=C(NCc1cccc(Cl)c1)c1cccc2c(-c3cccnc3)coc12	n	u	18µM	n
Cc1cccc(Cn2cccc2CNS(=O)(=O)c2ccc(C)c(C)c2)c1	n	n	u	x
COc1cccc(N2CCN(c3cnc4ccccc4n3)CC2)c1	n	n	35µM	n
O=C(N/N=C\C=C\c1ccco1)c1cc(-c2ccc3ccccc3c2)n[nH]1	n	u	n	18µM
CCN(C(=O)CSc1nc(-c2ccc(C(C)C)cc2)no1)c1cccc(C)c1	n	n	n	x
O=C(NC(=S)Nc1ccccc1Br)C1CCCCC1	n	x	15.8µM	n
FC(F)(F)c1ccccc1C1=CC(c2ccccc2)n2ncnc2N1 (stereo not drawn)	n	n	18µM	n
CCCCCNC1=CC(=O)CC(c2ccccc2)C1 (stereo not drawn)	n	n	n	n
CCC(Sc1nc2ccsc2c(=O)n1Cc1ccc(C(=O)O)cc1)C(=O)Nc1ccc(Cl)cc1 (stereo not drawn)	n	35.5µM	n	n
O=C(CCl)Nc1ccccc1Sc1ccc(Cl)cc1	n	n	11.2µM	x
Cc1ccc(C(=O)c2cn(Cc3ccccc3C)c3nc(C)ccc3c2=O)cc1	n	25.1µM	u	x
SMILES	Abeta rescue	FUS suppressor	TDP-43 yeast inh	aSyn rescue
CCOc1ccc(-c2cn3c(n2)sc2cc(C(=O)NCCCN(CC)CC)ccc23)cc1	n	n	n[9.22 µM]	x
Cc1cccc(CSCCNC(=O)COc2ccc(Cl)cc2)c1	n	n	u	n
COC(=O)C1=C(C(=O)OC)SC(=C2C(=S)C(C)(C)N(C(=O)C3CC3)c3ccccc32)S1	n	n	2.24µM	n
COc1ccccc1CN=c1c([N+](=O)[O-])nn(-c2ccc3c(c2)OCCO3)n1O	n	n	18µM	n
O=C(Nc1cccc(S(=O)(=O)N2CCCCC2)c1)[C@@H]1CCCN1S(=O)(=O)c1ccccc1C(F)(F)F	n	25.1µM	n	n
Cc1ccccc1NC(=O)c1cc(=O)c2ccccc2o1	n	n	12.6µM	n
CC1CCc2c(sc3nc(-c4cc5ccccc5oc4=O)nc(Cl)c23)C1 (stereo not drawn)	n	n	n	x
Cc1ccc(NC(=O)Cn2cc(S(=O)(=O)c3ccc(C)cc3)c(=O)c3cc4c(cc32)OCO4)cc1	n	n	n	x
